Bioassay records: PubChem, National Center for Advancing Translational Sciences (NCATS)
SARS PLP yeast = SARS-CoV PLP inhibition in yeast; hit rate 0.19% among 330,000; S. cerevisiae expressing SARS-CoV PLpro, growth rescue; Potency, µM (doses to about 32.9 µM), actives largely listed as activators; AID 485353; calls by dose curve; note: nearly all actives have a fitted effect of over 55% in size
Sm TGR block = inhibitors of Schistosoma mansoni thioredoxin glutathione reductase | Q962Y6 | Potency, µM (doses to about 114 µM), most hits filed as inhibitors | purified TGR, DTNB reduction, TNB absorbance 405 nm | hit rate 3% among 360,000; note: nearly all actives have a fitted effect of over 60% in size
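TGR 20 nM + NADPH 100 uM (dispensed conc.), cpd preinc 15 min RT; start with NADPH (500 uM addition) then DTNB (15 mM addition). Kinetic TNB absorbance, 405 nm filter. Four-parameter Hill fit across titration.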
Pf growth 48h = inhibits P. falciparum growth in the first generation, 48 h | P. falciparum luciferase growth in erythrocytes, 48 h | hit rate 5.9% among 310,000 | AID 504832 | Potency, µM (top dose mostly 28.7 µM), most hits filed as inhibitors
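Luminescence readout; reporter = integrated firefly luciferase in P. falciparum. RBC culture at 2% hematocrit, 0.1% parasitemia final, 37 C/5% CO2; decreased signal taken as growth inhibition.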
Pf growth 96h = P. falciparum growth inhibition at 96 hours. AID 504834. hit rate 6.9% among 320,000. Potency, µM (series often up to 28.7 µM), most hits filed as inhibitors. P. falciparum luciferase reporter growth, 96 h
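Two-generation exposure (96 h) targets delayed-death phenotype. Reporter parasites carrying integrated firefly luciferase, in red cells at 2% hematocrit and 0.05% parasitemia final, kept at 37 C, 5% CO2; luminescence loss indicates inhibition.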
Hits are given with their value; i = inactive; ? = inconclusive; nt = no result given; [ ] = dose if it differs, or a comment. An excerpt weighted towards active compounds, which were near 12% of everything screened. Unless noted, calls come from the whole dose curve; as a rule, active = well fitted curve in the direction sought with a large enough effect; inconclusive = small, poorly fitted or top-dose-only effect, or another doubt; inactive = no such curve, though single readings can be large; an effect the other way counts as inactive or inconclusive.

SMILES | SARS PLP yeast | Sm TGR block | Pf growth 48h | Pf growth 96h
CCCC(=O)N(c1ccc(OC)cc1)C1C=CS(=O)(=O)C1 (configuration not stated) | i | i | i | i
FC(F)(F)C1=CC(c2ccc(Br)cc2)=NCCN1 | i | i | ? | 6.6µM
COc1ccc(-n2c(SCC(=O)Nc3ccccc3)nc(O)cc2=O)cc1 | i | i | i | i
O=C1NC2(CCCCC2)C(=O)N1CC(=O)N(Cc1ccccc1)c1ccccc1 | i | i | i | i
CCOc1ccccc1NC(=O)CSc1ncc(S(=O)(=O)c2ccc(C)c(C)c2)c(N)n1 | nt | i | nt | nt
CC(=O)NCCOC(=O)Nc1cccnc1 | i | i | 1.85µM | i
CCCCNCCCOc1ccc(C)cc1Br | i | i | ? | 2.3µM
CCOC(=O)c1cccc(NC(=O)CSc2nnc(-c3ccoc3C)n2CC)c1 | i | i | i | 13µM
Cn1c(=O)c2c(nc(NC(Cc3ccccc3)C(=O)O)n2Cc2ccccc2)n(C)c1=O (configuration not stated) | i | i | 6.6µM | i
CCOC(=O)C1=C(N)n2c(s/c(=C/c3ccco3)c2=O)=C(C(=O)OC)C1c1ccco1 (configuration not stated) | i | ? | 13.1µM | ?
CCn1nnnc1SCC(=O)NCc1ccco1 | i | 25.1µM | i | i
COc1cc(C2NC(=O)N(C)C3=C2C(=O)CCC3)cc(OC)c1OC (configuration not stated) | i | i | i | i
CSc1nc2cc(Oc3cccc(Cl)c3Cl)c(Cl)cc2[nH]1 | i | i | 6.7µM | 12µM
COc1ccc(CC(=O)NCc2cccc(CNC(=O)Cc3ccc(OC)c(OC)c3)c2)cc1OC | i | i | i | 8.3µM
CC1(C)Cc2c(C#N)c(OCC(=O)c3ccc(Cl)cc3)nc(-c3ccco3)c2CO1 | i | ? | ? | ?
CC(Sc1ccccc1)C(=O)N1CCN(S(=O)(=O)c2ccc(Cl)cc2)CC1 (configuration not stated) | i | i | i | i
O=C(C1COc2ccccc2O1)N1CCN(c2ccccc2Cl)CC1 (configuration not stated) | i | i | i | ?
Cc1cccc(/C=C2/S/C(=N/N=C3\CC4CCC3(C)C4(C)C)NC2=O)c1 (configuration not stated) | i | i | ? | 8.3µM
CC(C)(C)c1cc(CCC(=O)NNC(=S)NC(=O)c2ccccc2)cc(C(C)(C)C)c1O | 5µM | i | 13µM | ?
CCN(CC(=O)Nc1ccc(NC(C)=O)cc1)C(=O)CC1OC(=O)c2ccccc21 (configuration not stated) | i | i | i | i
CCOc1ccc(OCC)c(NC(=O)C2CCCN(c3ncccn3)C2)c1 (configuration not stated) | i | i | i | i
Cc1cc(C)c(S(=O)(=O)N2CCCCCC2)cc1Br | i | i | i | i
Cc1ccc(OCC(=O)Nc2ccccc2C(=O)OCc2cc(=O)n3ccsc3n2)cc1C | nt | i | nt | nt
CSc1nnc(NC(=O)c2nc(S(=O)(=O)Cc3ccccc3F)ncc2Cl)s1 | i | 28µM | i | ?
COc1cc(C(=O)NCC(=O)OCc2ccccc2Cl)cc(OC)c1OC | i | i | i | i
SMILES | SARS PLP yeast | Sm TGR block | Pf growth 48h | Pf growth 96h
CC(C)CC1N=C2c3ccccc3N=C(SCC(=O)NCCc3ccc(Cl)cc3)N2C1=O (configuration not stated) | nt | i | nt | nt
CCOC(=O)c1cc(-c2ccccc2)n(CCC(=O)Nc2nc3c(C)cccc3s2)c1C | nt | i | nt | nt
COc1ccc2c(c1)c1c(c(=O)n(-c3cccc(C)c3)c(=O)n1CC(=O)NCC1CCCO1)n2C (configuration not stated) | nt | i | nt | nt
CNC(=S)N(Cc1cccs1)Cc1cc2ccc(OC)cc2[nH]c1=O | i | i | ? | ?
CCOc1ccc(C(=O)CSc2nnc(C3CC3)n2C)cc1 | i | i | i | i
O=S(=O)(c1ccccc1)n1nc(-c2ccco2)nc1NCc1ccccc1 | nt | i | nt | nt
C=CCn1c(O)c2ccc(C(=O)N=NC(=O)c3ccc(F)cc3)cc2c1O | i | i | i | i
CCOCCc1nn2c(=O)cc(COC(=O)C3CCCCC3)nc2s1 | nt | i | nt | nt
Brc1ccc2[nH]c3c(N4CCc5ccccc5C4)ncnc3c2c1 | i | i | 1.7µM | nt
Cc1ccc(-n2ncc(C(=O)NCc3ccco3)c2C2CCN(C(=O)OC(C)(C)C)CC2)c(C)c1 | nt | i | nt | nt
Cc1ccc(CNC(=O)CCS(=O)(=O)c2cccc3nonc23)cc1 | i | 25µM | i | i
N#Cc1ccccc1OCC(=O)OCCCOC(=O)COc1ccccc1C#N | i | i | i | ?
CCC(C)C(=O)Nc1nc(C)c(-c2csc(Nc3cc(Cl)ccc3OC)n2)s1 (configuration not stated) | i | i | 10.4µM | 14.7µM
Cc1nc(SCC(=O)N(C)Cc2ccco2)c2c(C)c(C)sc2n1 | i | 45µM | ? | i[5.75 µM]
Cc1cc(Nc2ccc(Cl)cc2)n2cnnc2n1 | nt | i | nt | nt
COc1ccc(CNC(=O)Cn2nc(C(F)(F)F)cc2C)cc1 | i | i | i | 13.1µM
O=C(NC(=S)Nc1ccc(NC(=O)c2cccs2)cc1)c1cc2ccccc2o1 | i | i | 3.29µM | i
Cc1ccc(-c2cc(-c3ccccc3O)nc(N/N=C/c3cccnc3)n2)cc1 | i | i | ? | 0.029µM
CC(C)CN(C(=O)COC(=O)Cc1cccc2ccccc12)c1c(N)n(Cc2ccccc2)c(=O)[nH]c1=O | i | i | ? | ?
COc1ccc(CCNC(=O)CCn2c(=O)c3ccccc3n(CC(=O)Nc3ccccc3F)c2=O)cc1OC | nt | i | nt | nt
COc1ccc2c(c1)c1ncnc(N3CCN(Cc4ccc5c(c4)OCO5)CC3)c1n2C | i | i | ? | i
Cc1noc(-c2ccc(C(F)(F)F)cc2)c1NC(=O)Nc1ccc(Cl)cc1 | i | i | 2.6µM | 2.6µM
O=S(=O)(c1ccccc1)c1nc(-c2ccco2)oc1NCCCn1ccnc1 | i | 40µM | i | nt
Cc1c(NC(=S)NC(=O)c2ccccc2Cl)c(=O)n(-c2ccccc2)n1C | i | i | i | i
Cc1ccc(CN(C(=O)c2cc(=O)c3cc(C)cc(C)c3o2)C2CCS(=O)(=O)C2)cc1 (configuration not stated) | i | i | 3.29µM | 9.28µM
SMILES | SARS PLP yeast | Sm TGR block | Pf growth 48h | Pf growth 96h
COc1ccc(C(=O)N/N=C/c2ccc(OC)c(COc3ccc(F)cc3F)c2)cc1 | i | i | ? | i
COc1ccc(NC(=O)NNC(=O)c2ccc3ccccc3c2)cc1OC | i | i | i | i
CCC(C)(C)c1ccc(OCCCC[n+]2cccc(C)c2)c(C(C)(C)CC)c1 | i | i | 2.3µM | ?
O=C(Nc1ccc(F)cc1)Nc1ccc(NC(=O)c2ccccc2O)cc1 | i | i | 12µM | i
COc1ccc(NC(=O)C(Cl)=C(Cl)Cl)cn1 | i | i | ? | ?
CCOC(=O)c1[nH]c2c(c1Cc1ccccc1)C(=O)CC(c1ccc(Cl)cc1)C2 (configuration not stated) | nt | i | nt | nt
CCn1c(SCC(=O)N/N=C/C=C/c2ccco2)nnc1-c1ccccc1 | i | 35µM | i | i
COc1cccc(N(C(=O)CNC(=O)c2ccco2)C(C(=O)NC2CCCC2)c2ccco2)c1 (configuration not stated) | i | i | ? | i
CCN(CC)C(=O)CSc1nc(-c2ccc(C)cc2)nc2c1Cc1c(CO)cnc(C)c1O2 | nt | 20µM | nt | nt
c1csc(-c2nc3c4ccccc4c4ccccc4c3[nH]2)c1 | i | i | ? | ?
